Reference: PubChem BioAssay (NCI)
About 83,000 compounds went through this panel and 20% of them were active in at least one assay; those are over-represented in the sample as a whole.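 Percent growth is the endpoint: 0 to 100 indicates growth inhibition (40 means 60% inhibition), 0 means no net growth, and negative values indicate cell death.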 Calls of active or inactive are those of the source.

System: NCI-H322M lung
Test: NCI-60 one-dose screen, 48 h (100 = growth as untreated, 0 = no growth, -100 = all killed)
Settings: 10 µM unless noted
Method: Growth inhibition of the NCI-H322M human Non-Small Cell Lung tumor cell line is measured as a screen for anti-cancer activity. Cells are grown in 96 well plates and exposed to the test compound for 48 hours. Compounds are tested at a single concentration, which is 10^-5 M for most compounds. The reported endpoint is percent growth (GI% or GIPRCNT), where numbers from 0 - 100% represent growth inhibition, and numbers from -100% - 0 represent cell death. For example, a value of 40 represents 60% growth inhibition. A value of 0 means no net growth occurred over the course of the experiment. A value of -40 indicates 40% of cells at the beginning of the experiment died by the end of the experiment. A value of -100 means all cells are dead at the end of the experiment.
NCI-60 Human Tumor Cell Lines Screen was performed using the standard one-dose NCI protocol, which is described in more detail at https://dtp.cancer.gov/discovery_development/nci-60/default.htm.
Compounds with GIPRCNT values below 10 were considered active. Activity score was based on GIPRCNT using the following formula: […]
Score is 0 for GIPRCNT values of 100 or above, 50 for GIPRCNT values of 0, and 100 for GIPRCNT values of -100.

SMILES | growth
C=C[C@@H]1C[C@H](O)Cc2c(C)cc(C)cc2N1 | 117% (inactive)
COc1cc(C(=O)/C=C/c2c(C)n([O-])c3ccc(C(F)(F)F)cc3[n+]2=O)cc(OC)c1OC | 118% (inactive)
CCOC(=O)NNC(=S)Nc1ccccc1 | 102% (inactive)
COc1cc(NC(N)=NCCC(C)(C)c2ccc(C(F)(F)F)cc2)ncc1C#N | 36.1% (inactive)
Brc1cccc(-c2cc(-c3ccc4nccnc4c3)[nH]n2)c1 | 50.5% [25 µM] (inactive)
COc1cc(C2CC(c3ccc4c(c3)OCO4)=NN2C=O)cc(OC)c1OC (stereo not given) | 14.1% (inactive)
COc1cc(Cn2cc3c(c2)-c2oncc2CC3)cc(OC)c1OC | -2.65% (active)
CCOC(=O)c1ccc2c(c1)c1c(C)c3cccnc3c(C)c1n2C | 56.9% (inactive)
CC(=O)OC[C@]12CC[C@H]3[C@@H](C[C@H]4O[C@]45CC=CC(=O)[C@]35C)[C@]1(O)CC[C@@]2(O)[C@@](C)(O)C1CC(C)=C(C)C(=O)O1 (stereo not given in full) | -54.2% (active)
COc1ccc(/C=C2\Oc3cc(OCCCN4CCCC4)ccc3C2=O)cc1 | 93.1% (inactive)
CCO/C=N/C1=C(C#N)C(c2ccc(Cl)cc2)c2c(c3ccccc3n(C)c2=O)O1 (stereo not given) | 85.9% (inactive)
COc1ccc(-c2nc(/C=N/Nc3cc(C)nc4ccc(Br)cc34)c(C)o2)cc1 | -96.2% (active)
COc1ccc(-c2c(-c3cc(OC)c4c(c3)OCO4)noc2N)cc1 | 51.1% (inactive)
COc1ccc(-c2nc(/C=C3/C(=O)Nc4ccc(F)cc43)c3ccccn23)cc1 | 126% (inactive)
Fc1ccc(Nc2ncnc3ccc(-c4cnc5[nH]ccc5c4)cc23)cc1Cl | 19.2% (inactive)
COc1ccc(-c2c(N)n[nH]c2-c2cc(OC)c(OC)c(OC)c2)cc1 | 43.9% (inactive)
COc1ccc(NC(=O)c2c(Nc3ccc(OC)cc3OC)n[nH]c2N)c(OC)c1 | 87.7% (inactive)
NC(N)=Nc1nc2ccccc2o1 | 106% (inactive)
CC1(C)C(=O)/C(=C\c2ccc(C(F)(F)F)cc2)C[C@]2(C)[C@H]3CC[C@@H]4[C@H]5[C@H](C(=O)/C=C/c6ccc(C(F)(F)F)cc6)CC[C@]5(CO)CC[C@@]4(C)[C@]3(C)CC[C@@H]12 | 101% (inactive)
COc1ccc(C(=O)c2cc(OC)c(OC)c(OC)c2OC)cc1O | 55.4% (inactive)

SMILES | growth
CC(C)(C)NCCC(O)c1cc2c(Cl)cc(Cl)cc2c2cc(C(F)(F)F)ccc12 (stereo not given) | -54.2% (active)
COc1ccc(-c2ccc(-c3ccc(C(=N)N)s3)s2)cc1Cl | 96.8% (inactive)
COC1=C(OC)C(=O)C(CCCCCCCCCC[P+](c2ccccc2)(c2ccccc2)c2ccccc2)=C(C)C1=O | -17.9% (active)
CCOC(=O)C1CCNC(=O)C1=O (stereo not given) | 144% (inactive)
O=C(Nc1ccncc1)C(=O)c1cn(S(=O)(=O)c2ccc(Br)cc2)c2ccccc12 | 97.1% (inactive)
O=C(Nc1cccc(-n2cc(-c3ccncc3)c(-c3ccc(Cl)c(O)c3)n2)c1)Nc1ccc(Cl)c(Cl)c1 | 40.6% (inactive)
CC(C)(C)N1CCC1C(N)=O (stereo not given) | 125% (inactive)
Nc1cccc(Cl)c1N | 99.5% (inactive)
COc1ccc(/C=C2/C(=O)NC(SCC(=O)N3CCN(c4cc5c(cc4F)c(=O)c(C(=O)O)cn5C4CC4)CC3)=NC2N)cc1OC (stereo not given) | 111% (inactive)
COc1cc(C2C3=C(COC3=O)Nc3cc4c(cc32)OCO4)cc2c1OCO2 (stereo not given) | 48.5% (inactive)
COc1ccc(/C=C\c2cc(OC)c(OC)c(OC)c2)cc1OC(=O)c1cccc(Cn2cc(CCOC(=O)c3cccc(Cn4nnc5c4C(=O)c4ccccc4C5=O)c3)nn2)c1 | 50.5% (inactive)
C=COC(=O)CCCCCCCCC | 102% (inactive)
COc1cc(Nc2nc(N[C@H]3CCCC[C@@H]3N)nc3cc[nH]c(=O)c23)cc(OC)c1 | 9.42% (active)
CC(C)(C)n1cc(-c2ccnc(NCCNS(=O)(=O)c3ccc(F)cc3)c2)c(-c2cccc(O)c2)n1 | 72.3% (inactive)
O=C1CCCCC1(c1ccccc1)c1ccccc1 | 111% (inactive)
CCCCCCCC[C@@H](O)CC(=O)N[C@@H](CC(N)=O)C(=O)N[C@@H](CCC(N)=O)C(=O)N[C@@H](CC(=O)c1cc(C)cc(O)c1C(=O)c1c(O)cccc1O)CC(C)C | 86.8% (inactive)
O=C(Nc1ccncc1)C(=O)c1cn(S(=O)(=O)c2ccc(Oc3ccccc3)cc2)c2ccccc12 | 94.4% (inactive)
CCCCOc1ccc(/C=C2/SC(N3CCOCC3)=NC2=O)cc1OCC | 94.3% (inactive)
Cc1cc(C)n(-c2nnc3n2N=C(c2ccc(-c4ccccc4)cc2)CS3)n1 | 71.1% (inactive)
COc1ccc2c(c1)cn1c3ccc(OC)cc3[nH]c(=O)c21 | -45.3% (active)
